In PubChem BioAssay AID2599 (Sanford-Burnham Center for Chemical Genomics, 2010) one finds inhibition data, which are given here for 99 compounds.

What is called inhibition is the drop in the measured response relative to a control, in per cent.

Hit rate of the full screen: of about 330,000 compounds, about 5,800 (1.8%) were called active.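 Rule for the calls: active = inhibition above about 50% at the single tested dose (limit read from the data); inactive = the rest.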 Shown is part of a subset that was picked to be rich in actives.

For the assay, the target named is Sentrin-specific protease 6 (Homo sapiens) (UniProt Q9GZR1). Kind of assay: SENP6 protease inhibitors, primary screen, biochemical, luminescence, uHTS (AID 2599).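 Note: plate controls were DMSO wells with enzyme for no effect and DMSO wells lacking enzyme for full effect.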 Particulars: Recombinant SENP6 catalytic domain, aminoluciferin luminescence; at 10 µM; active compounds read high.
Chain of Sentrin-specific protease 6 (Homo sapiens) (Q9GZR1 628-1112 limits assumed): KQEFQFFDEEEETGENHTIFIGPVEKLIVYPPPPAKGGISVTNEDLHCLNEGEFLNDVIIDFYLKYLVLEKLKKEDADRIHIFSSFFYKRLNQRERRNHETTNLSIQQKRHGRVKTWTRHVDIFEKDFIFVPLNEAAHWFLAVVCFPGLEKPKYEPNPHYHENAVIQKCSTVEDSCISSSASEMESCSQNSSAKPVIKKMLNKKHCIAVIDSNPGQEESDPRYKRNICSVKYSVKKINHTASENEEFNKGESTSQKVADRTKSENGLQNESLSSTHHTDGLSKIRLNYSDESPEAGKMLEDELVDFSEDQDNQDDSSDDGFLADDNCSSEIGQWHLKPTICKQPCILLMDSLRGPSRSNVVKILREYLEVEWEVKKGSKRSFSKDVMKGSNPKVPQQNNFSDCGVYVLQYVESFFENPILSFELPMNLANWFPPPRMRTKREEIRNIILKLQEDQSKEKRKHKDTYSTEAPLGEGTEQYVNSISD
For the compound `CCOC(=O)/C(C#N)=C/c1ccc(N2CCCCC2)cc1`, the inhibition is 52.8% (active). For `CC(=O)Nc1cccc(-c2nc3ccccc3s2)c1C`, the inhibition was -16.1% (inactive). As to `CN1C(=O)/C(=C\c2cc(Br)cs2)c2ccccc21`, the inhibition is 66.3% (active). For `Cc1cccc(-c2noc(CCC(=O)NC3CCCC3)n2)c1`, the inhibition was -13.6% (inactive). For the compound `CC(=O)Nc1ccc(NC(=O)C(NS(=O)(=O)c2ccc3c(c2)OCCO3)C(C)C)cc1` (centres undefined), the inhibition is 16.7% (inactive).

With `O=c1c(-c2ccccc2)coc2cc(O)ccc12`, the inhibition was 60.4% (active). In the case of `COc1cccc(N2CC(C(=O)NCc3n[nH]c(=O)c4ccccc34)CC2=O)c1` (centres undefined), the inhibition was -13.6% (inactive). Take `c1ccc(Nc2nc(-c3ccncc3)cs2)nc1`: the inhibition was 88.8% (active). As for `CC(=O)Nc1ccc(S(=O)(=O)NNC(=O)CCc2ccccc2)cc1`, the inhibition was -9.47% (inactive). As to `N#CCc1c(C#N)c(N)nc(N2CCCC2)c1C#N`, the inhibition is -5.83% (inactive). As to `N=c1c2c3c(sc2ncn1N)CCCCC3`, the inhibition is -21.7% (inactive). In the case of `COc1ccc(CN(Cc2ccco2)S(=O)(=O)c2ccc(S(=O)(=O)N3CCCC3)cc2)cc1`, the inhibition is 3.07% (inactive). To `Brc1ccccc1C1Nc2cccc3cccc(c23)N1` belongs 51.7% (active); to `O=C(N/N=C/c1ccc(Cl)c(Cl)c1)c1ccc2nc[nH]c2c1`, -7.64% (inactive). Regarding `O=C(COC(=O)c1c2c(nc3ccccc13)CCCC2)c1ccc(Br)s1`, the inhibition was -21.7% (inactive).

On to `COc1cc(SC)ccc1C(=O)NCCOc1ccccc1Cl`, for which the inhibition was 13.4% (inactive).

Consider `COc1ccc([N+](=O)[O-])cc1N(CC(=O)Nc1ccccc1C(=O)N1CCOCC1)S(C)(=O)=O`, for which the inhibition is -14.4% (inactive).

Take `CCOC(=O)c1c(/N=C/c2cc(C)ccc2O)sc2c1CCC2`: the inhibition was 6.68% (inactive). Take `O=C(O)c1ccc2c(c1)C(=O)N(NC(=O)c1ccc(O)cc1)C2=O`: the inhibition was -2.08% (inactive). Consider `O=C(Nc1ccc2oc(-c3ccc4ccccc4c3)nc2c1)c1cccs1`, for which the inhibition was -13.1% (inactive). Consider `Cc1nn(C)c(C)c1S(=O)(=O)N1CCC(CO)(Cc2ccc(Cl)cc2)CC1`, for which the inhibition was -8.17% (inactive). For `COc1ccc(C(=O)Nc2cc(C)c(NC(=O)c3ccccc3OC)cn2)cc1`, the inhibition is 37.3% (inactive). Consider `COc1ccc(N2C(=O)C(O)C2c2ccc(C)cc2)cc1` (centres undefined), for which the inhibition was -8.14% (inactive).

Take `CC(=O)Nc1ccc(OCCC[n+]2cccc(C(=O)[O-])c2)cc1`: the inhibition was -17.4% (inactive). On to `CCOC(=O)c1sc(NC(=O)C2CSC3(C)CCC(=O)N23)nc1C` (centres undefined), for which the inhibition is -17.8% (inactive). To `COc1ccc([N+](=O)[O-])cc1NC(=O)CCc1ccccc1` belongs -1.66% (inactive); to `O=C(Cc1ccccc1)Nc1c(Cl)ccc2nsnc12`, -21.2% (inactive). As to `CCOC(=O)c1cccnc1NC(=O)c1ccncc1`, the inhibition is -2.78% (inactive). To `Cc1cccc(NS(=O)(=O)c2ccc(C)c(C(N)=O)c2)c1` belongs -6.03% (inactive); to `Cc1cccc(C(=O)Nc2nnc(S(=O)(=O)N3CCCCCC3)s2)c1`, 33.1% (inactive). For the compound `COc1ccccc1N1CCN(C(=O)CCS(=O)(=O)c2ccc3c(c2)NC(=O)C(C)S3)CC1` (centres undefined), the inhibition is 4.9% (inactive). With `CC(C)OCCCNC(=O)c1ccc(C2SCC(=O)N2Cc2ccco2)cc1` (centres undefined) the figure was -6.37% (inactive); with `O=C(OCc1ccccc1F)c1ccc2c(c1)OCCO2`, 95.5% (active). For the compound `Cc1cnc(C(=O)OCC(=O)N2CCc3ccccc32)cn1`, the inhibition is 0.963% (inactive). As to `CCN(CC)S(=O)(=O)c1ccc(-c2cn3ccc(C)cc3n2)cc1`, the inhibition is 11.7% (inactive).

Take `O=S(=O)(NC1CCCCC1)c1ccc(F)c2ccccc12`: the inhibition was -13.8% (inactive). Turning to `N=c1oc2ccccc2cc1C(=O)NCc1ccccc1`, the inhibition was -3.97% (inactive).

Turning to `COC(=O)N/N=C/c1ccc(/C=N/NC(=O)OC)cc1`, the inhibition is -17.5% (inactive). Consider `Cc1ccc(NC(=O)CN(C)CC(=O)Nc2cccc(F)c2)cc1[N+](=O)[O-]`, for which the inhibition was -3.74% (inactive). With `Cc1ccc(C(=O)N/C(=C/c2cccnc2)C(=O)O)cc1`, the inhibition is -4.97% (inactive). To `COc1ccc2c(c1OC)C(=O)OC2Nc1nc(-c2ccccc2)cs1` (centres undefined) belongs -5.84% (inactive); to `COc1ccccc1N=Cc1c(O)c2ccccc2oc1=O`, 81% (active). Consider `CCOc1ccc(NC(=S)NC(=O)/C=C/c2ccc(OC)cc2)c([N+](=O)[O-])c1`, for which the inhibition is -2.86% (inactive). To `CCCCCc1ccc(-c2cn(Cc3ccc4ccccc4c3)nn2)cc1` belongs -16.8% (inactive); to `Oc1ccc(Br)cc1/C=N/Nc1ccccn1`, 14.9% (inactive). For `CC(C)(C)n1nc2c(c1NC(=O)c1cc3ccccc3o1)CSC2`, the inhibition is 2.49% (inactive). Regarding `COc1ccc(N(CC(=O)NCc2ccc(F)cc2)C(=O)CCC(=O)Nc2nccs2)cc1`, the inhibition was -20.2% (inactive). To `Cc1cc(NC(=O)Nc2ccccc2[N+](=O)[O-])no1` belongs 54% (active); to `CC(=NCc1ccco1)c1c(C(F)(F)F)[nH]n(-c2nc3ccccc3s2)c1=O`, 97.8% (active); to `O=C(NCCc1ccc(Cl)cc1)C1CCCN1C(=O)NCc1ccccc1` (centres undefined), 19.7% (inactive). With `CCOC(=O)c1sc(NC(=O)c2ccncc2)nc1C` the figure was 97.5% (active); with `COc1cccc(C(=O)NNC(=O)c2cccc(F)c2)c1`, 0.598% (inactive).

Regarding `O=C(COC(=O)c1cc(S(=O)(=O)N2CCOCC2)ccc1F)NC1CC1`, the inhibition is -2.29% (inactive).

For `CC(=O)N1C(=O)/C(=C2\SC(=S)N(NC(=O)c3ccc(O)cc3)C2=O)c2ccccc21`, the inhibition is 80.2% (active).

Take `CC(C)(C)C(=O)NCCCNc1ccc([N+](=O)[O-])cc1`: the inhibition is -25.9% (inactive).

As to `C[n+]1ccc(C(=O)NCc2ccccc2)cc1`, the inhibition was -12.9% (inactive). To `COc1ccc2oc(C(=O)NCC(Cc3ccccc3)N(C)C)c(C)c2c1` (centres undefined) belongs -20.2% (inactive); to `COC(=O)c1ccc(NCC(=O)N2CCCCCC2)cc1`, -9.61% (inactive).

For `O=C(O)CC(Cn1cnnn1)c1ccccc1` (centres undefined), the inhibition is -0.459% (inactive). As for `Oc1c(Br)cc(/C=N/NC(=S)NCC2CCCO2)cc1Br` (centres undefined), the inhibition was -26.9% (inactive). With `CCc1noc(C)c1C(=O)Nc1nc2ccc(OC)cc2s1` the figure was 59.6% (active); with `N#C/C(=C(/O)COC(=O)COc1ccc(Cl)cc1)c1nc2ccccc2[nH]1`, -13.3% (inactive); with `Nc1c(C(=O)OCC(=O)Nc2ccc(OC(F)F)cc2)[nH]c(=O)[nH]c1=O`, 4.9% (inactive). With `COc1ccc(C(CC(=O)c2ccccc2)S(=O)(=O)c2ccccc2)cc1` (centres undefined) the figure was 59.1% (active); with `O=C(Nc1cccc(C(=O)N2CCCC2)c1)c1ccccc1`, -14.4% (inactive); with `COC(=O)c1c(CCl)noc1C(=O)NC(C)C`, 15.8% (inactive).

In the case of `CC(C)C(=O)Nc1cccc(C(=O)Nc2ccc3c(c2)OCO3)c1`, the inhibition was 33.6% (inactive). In the case of `OC(CN=c1sc2ccccc2n1CC(O)COc1ccccc1)COc1ccccc1` (centres undefined), the inhibition was -0.866% (inactive). With `Oc1ccc(N=Nc2nccs2)c(O)c1`, the inhibition was 87.3% (active). With `COc1ccc2nc(NC(=O)NC3CCCCC3)sc2c1` the figure was 0.352% (inactive). For `CNC(=S)Nc1ccc([N+](=O)[O-])cc1`, the inhibition is -24.9% (inactive). On to `CN1CCNC(=O)C1CC(=O)N1CC=C(c2ccc(F)cc2)CC1` (centres undefined), for which the inhibition was 4.55% (inactive). To `CCN(c1ccccc1)S(=O)(=O)c1cccc(C(=O)NCc2ccccc2CN2CCOCC2)c1` belongs -16.6% (inactive); to `CNC(=O)C1CC(=O)N(c2ccc(OCC(=O)Nc3ccccc3C)cc2)C1` (centres undefined), -8.41% (inactive).

For the compound `CCOC(=O)c1cccc(NC(=O)CCOc2ccccc2)c1`, the inhibition is -8.69% (inactive). `Oc1ccc(Br)cc1C=Nc1ccc2[nH]ncc2c1`: the inhibition was 55.4% (active). In the case of `O=C(Nc1ccn(Cc2ccccc2)n1)c1n[nH]c([N+](=O)[O-])c1Cl`, the inhibition was 98.2% (active). For `COC(=O)c1ccccc1NC(=O)C1(S(=O)(=O)c2ccc(Cl)cc2)CC1`, the inhibition was 16.9% (inactive). With `O=c1[nH]n(-c2ccc([N+](=O)[O-])cc2)c(=O)c2ccccc12`, the inhibition is -18.2% (inactive). With `CC1(C)C2CCC13CS(=O)(=O)NC3C2` (centres undefined) the figure was -8.89% (inactive). In the case of `Nc1c(N(CCCO)C(=O)C2CCCC2)c(=O)[nH]c(=O)n1Cc1ccccc1`, the inhibition is -9.42% (inactive). With `N#Cc1cccc(CSc2nnc(CCCO)n2-c2ccccc2)c1` the figure was -0.983% (inactive); with `CCCCC(CC)C(=O)Nc1ccc(Cl)cn1` (centres undefined), 0.311% (inactive).

Take `O=C(O)CSc1nccn1-c1cccc(Cl)c1`: the inhibition is -22.5% (inactive). Consider `COc1ccc(CCC(C)N2CCc3ccccc3C2)cc1` (centres undefined), for which the inhibition was -16.3% (inactive). `Nc1ccc2nn(-c3ccc(Cl)cc3)nc2c1`: the inhibition was 95% (active). In the case of `Cc1cccc(NC(=O)Cc2ccc(Br)cc2)n1`, the inhibition was 16% (inactive).

`CC(C)C(=O)Nc1nnc(Sc2ccc(N(C)C)cc2)s1`: the inhibition was -0.866% (inactive). Regarding `COc1ccccc1-n1nnnc1S(=O)(=O)Cc1ccc(Cl)cc1`, the inhibition is -13.9% (inactive).

On to `C/C(=N\NC(=O)c1ccccc1F)c1ccccn1`, for which the inhibition is 45% (inactive).

Take `C/C(=N/NC(=O)CCc1ccccc1)c1ccco1`: the inhibition is 12.1% (inactive). To `O=C(Nc1ccccc1)c1ccc2c(c1)OCCCO2` belongs 86.7% (active). Take `Cc1cccc(NC(=O)C2CCCN(C(=O)NCc3ccccc3)C2)c1C` (centres undefined): the inhibition was 8.32% (inactive). As to `c1ccc(-c2noc(-c3cccs3)n2)nc1`, the inhibition was 92% (active). On to `CCn1cc(/C=C(\NC(=O)c2cc(OC)c(OC)c(OC)c2)C(=O)N2CCN(C)CC2)c2ccccc21`, for which the inhibition was 0.634% (inactive). Regarding `CCn1nnnc1SCC(=O)c1ccc(C)cc1C`, the inhibition is 16% (inactive). Consider `CCCCC(O)(CCCC)C(=O)NN(C(=O)CCl)c1ccccc1`, for which the inhibition was -17.7% (inactive). Regarding `CCOC(=O)c1ccc(CS(=O)c2ccc(Cl)cc2)o1` (centres undefined), the inhibition was -6.19% (inactive). To `O=C(Nc1cccc([N+](=O)[O-])c1)c1ccc2c(c1)OCO2` belongs 66.7% (active).
